# Results filed as inconclusive are left out. Activity calls are given as the source filed them. Rule for the calls: active = hit-call score of the fitted dose curve at least 0.9, where 1 is the maximum; inconclusive = response in the unintended direction; inactive = score below 0.9.
# Assay: ATG_M_19_TRANS: Attagene TRANS-FACTORIAL HepG2 Assay for M19 Transcription Factor (Internal Marker) (AID 2282974)
# Conditions: HepG2 Attagene TRANS-FACTORIAL M19 internal marker reporter
# Method: ATG_TRANS is a cell-based, multiplexed-readout assay that uses HepG2, a human liver cell line, with measurements taken at 24 hours after chemical dosing in a 24-well plate.ATG_M_19_TRANS is one of 30 assay component(s) measured or calculated from the ATG_TRANS assay. It is designed to make measurements of mRNA induction, a form of inducible reporter, as detected with fluorescence intensity signals by Reverse transcription polymerase chain reaction (RT-PCR) and Capillary electrophoresis technology.Data from the assay component ATG_M_19_TRANS was analyzed into 1 assay endpoint. This assay endpoint, ATG_M_19_TRANS, was analyzed in the positive analysis fitting direction relative to DMSO as the negative control and baseline of activity. Using a type of inducible reporter, measures of mRNA for gain-of-signal activity can be used to understand the background control at the transcription factor-level as they relate to the gene . Furthermore, this assay endpoint can be referred to as a secondary readout, because this assay has produced multiple assay endpoints where this one serves a background control function. To generalize the intended target to other relatable targets, this assay endpoint is annotated to the background measurement intended target family, where the subfamily is internal marker.
# Human liver HepG2 cells are transiently transfected with multiple reporter transcription units (MRTUs) in 6-well plates using FuGene 6 reagent (Roche; 3 ml FuGene/1 mg DNA). The MRTU constructs are regulated by a cis-regulating element (promoter). […] A major difference between the CIS and TRANS system is that in CIS activities of endogenous TFs are measured, whereas the TRANS assay evaluates changes in activities of exogenous, chimeric NR-Gal4 proteins. […] At the end of 24 hour incubation, total RNA was isolated using TriZol reagent (Invitrogen). The isolated RNA is then reverse-transcribed using oligo(dT) primer and Mo-MLV reverse transcriptase (Invitrogen) with DNAse I (Ambion) treatment for 30 min. The one-tenth of the produced cDNA was amplified by PCR using Taq DNA polymerase (Invitrogen) and two reporter sequence-specific primers. The PCR products were fluorescently labeled by primer extension with 6-arboxyfluorescein (6-FAM) 5'-labeled reporter sequence-specific primer (2 min at 95 C, 20 s at 68 C and 10 min at 72 C) and these products were digested with 5U of HpaI (New England Biolabs) for 2h at 37 C. The fragments were purified using Qiaquick PCR columns (Qiagen), analyzed on an ABI 3130xL genetic analyzer (Applied Biosystems) with peak positions identified by using a set of X-rhodamine (ROX)-labeled MapMarker1000 molecular weight standards (BioVentures). The raw capillary electrophoresis data was processed using Attagraph software (Attagene).
row,Structure (SMILES),outcome
1,CC1=C(/C=C/C(C)=C/C=C/C(C)=C/C(=O)O)C(C)(C)CCC1,inactive
2,COCC(C)O (stereo not given),inactive
3,Cc1cc(C)c(O)c(C)c1,inactive
4,ClC1=C(Cl)C(Cl)(Cl)C(Cl)=C1Cl,inactive
5,CCCCCCCC(=O)O,inactive
6,CCCOC(=O)c1ccc(O)cc1,inactive
7,CC[C@H](C)[C@@H](C(=O)O)n1sc2ccccc2c1=O,inactive
8,Cc1ccc(S(=O)(=O)O)c(C)c1,inactive
9,COc1ccc([N+](=O)[O-])cc1N,inactive
10,C[C@@H]1C[C@H]2[C@@H]3CCC4=CC(=O)C=C[C@]4(C)[C@@]3(F)[C@@H](O)C[C@]2(C)[C@@]1(O)C(=O)COP(=O)(O)O,inactive
11,C#C[C@]1(O)CC[C@H]2[C@@H]3CCC4=CC(=O)CC[C@@H]4[C@H]3CC[C@@]21C,inactive
12,CCC(C)(C)C1CCC(O)CC1 (stereo not given),inactive
13,CC#C[C@]1(O)CC[C@H]2[C@@H]3CCC4=CC(=O)CCC4=C3[C@@H](c3ccc(N(C)C)cc3)C[C@@]21C,inactive
14,c1ccc2cc3c(ccc4ccccc43)cc2c1,inactive
15,COc1cc(CCC(=O)CC(=O)CCc2ccc(O)c(OC)c2)ccc1O,inactive
16,CC(C)(C)c1cc(C(C)(C)C)c(O)c(C(C)(C)C)c1,inactive
17,FC(F)(I)C(F)(F)C(F)(F)C(F)(F)C(F)(F)C(F)(F)I,inactive
18,Nc1cccc2c(N)cccc12,inactive
19,CCCCCCCCOC(=O)CCCCCCCCC(=O)OCCCCCCCC,inactive
20,CC(=O)NC1(c2cccc(F)c2)CCN(CC[C@@]2(c3ccc(Cl)c(Cl)c3)CN(c3ccccc3)C(=O)CO2)CC1,inactive

row,Structure (SMILES),outcome
1,CCCCCCCCCCCCc1ccccc1S(=O)(=O)O,inactive
2,O=C(OCCOCCOC(=O)c1ccccc1)c1ccccc1,inactive
3,OC1CCC(C2CCCCC2)CC1 (stereo not given),inactive
4,C=C(C)C(=O)OCCC(F)(F)C(F)(F)C(F)(F)C(F)(F)C(F)(F)C(F)(F)F,inactive
5,CCC(=C(c1ccc(O)cc1)c1ccc(OCCN(C)C)cc1)c1ccccc1,inactive
6,O=C(O)Cc1cc(I)c(Oc2cc(I)c(O)c(I)c2)c(I)c1,inactive
7,CC[C@H](c1ccc(O)cc1)[C@@H](CC)c1ccc(O)cc1,inactive
8,CCCCCCC(=O)O,inactive
9,OCCC(F)(F)C(F)(F)C(F)(F)C(F)(F)C(F)(F)C(F)(F)C(F)(F)C(F)(F)F,inactive
10,CCCCC(CC)COC(=O)CCCCC(=O)OCC(CC)CCCC (stereo not given),inactive
11,O=C(O)c1ccccc1C(c1ccc(O)cc1)c1ccc(O)cc1,inactive
12,N#C[C@@H]1CC(F)(F)CN1C(=O)CNC1CC2CCC(C1)N2c1ncccn1 (stereo not given in full),inactive
13,NC(=O)N(O)[C@@H]1C=C[C@H](Oc2cccc(Oc3ccc(F)cc3)c2)C1,inactive
14,CCCCOCCO,inactive
15,CCc1ccc(CCOc2ccc(CC3SC(=O)NC3=O)cc2)nc1 (stereo not given),inactive
16,Oc1cc2ccccc2c2ccccc12,inactive
17,COCC(C)OCC(C)O (stereo not given),inactive
18,CCCOc1sc(C(=O)N2CCC(c3cc(CN)ccc3F)CC2)c(C)c1Br,inactive
19,CC(=O)CC(C)(C)O,inactive
20,CCOC(=O)CC(O)(CC(=O)OCC)C(=O)OCC,inactive

# Source: PubChem BioAssay (EPA / NIEHS)
